The target in one assay is Albumin (Bos taurus) (UniProt P02769). Briefly: compounds binding labelled BSA control protein – biochemical, small-molecule microarray, Alexa647 label, 635/667 nm fluorescence, artefact control for SMM control protein annotation, profiling panel (AID 1118).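 Further: score merges 667 nm emission intensity and signal-to-noise per printed compound spot.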 As to conditions: BSA-A647 binding, fluorescence 635 nm, higher = more signal.
Assay [1] can be described thus: probe aXIP binding to arrayed compounds – biochemical, NeuroSMM set, 635/667 nm fluorescence, primary screen (AID 1119).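 Further: probe is the protein aXip251-270 applied at 1 µg/mL to compound-printed slides; binding of probe to printed compounds measured as 667 nm fluorescence plus signal to noise.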 As to conditions: small-molecule microarray, higher = more signal, called active from +8 up or from −8 down.
The nature of assay [2]: probe aNOTCH3 binding on compound microarray – biochemical, small-molecule microarray, 635/667 nm fluorescence, primary screen (AID 1120).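 Further: probe is a biotin-tagged antibody raised against NOTCH3 rather than NOTCH3 protein; score merges spot fluorescence near 667 nm with spot signal to noise.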 As to conditions: higher = more signal.
Assay [3] is described as follows: probe aNOTCH2 binding on compound microarray – biochemical, small-molecule microarray, 635/667 nm fluorescence, primary screen (AID 1121).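 Further: score merges feature fluorescence read at 667 nm with its signal to noise.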 As to conditions: higher = more signal.
Assay [4] addresses Carbonic anhydrase 2 (Homo sapiens) (UniProt P00918). Briefly: compounds binding carbonic anhydrase 2 – biochemical, small-molecule microarray, Alexa647-labelled CAII, profiling panel (AID 1122). As to conditions: CAII-A647 binding fluorescence, higher = more signal.
Assay [5] in a line: COS7 lysate on small-molecule microarray, probe aHis, 635 nm (AID 1123).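 Further: z-score combines 667nm fluorescence intensity with signal-to-noise per printed compound spot.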 As to conditions: COS7 cell lysate, fluorescence, higher = more signal.
Assay [6] can be described thus: probe aLAP1 signal on lysate-treated microarray – cell lysate, small-molecule microarray, COS7 lysate, primary screen (AID 1124).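 Further: lysate comes from COS7 cells expressing LAP1 and is applied at 0.3 µg/mL; score merges spot fluorescence near 667 nm with signal-to-noise over triplicate slides.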 As to conditions: probe aLAP1, fluorescence, higher = more signal.
Another assay concerns Sam68 (KHDRBS1). Briefly: compounds binding KHDRBS1 protein – biochemical, small-molecule microarray, 635 nm fluorescence, primary screen (AID 1125).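 Further: score merges 667 nm channel intensity with signal to noise over triplicate slides.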 As to conditions: higher = more signal.
Assay [7] relates to Chordin-like protein 2 (CHRDL2). Briefly: compounds binding chordin-like 2 – biochemical, small-molecule microarray, 635 nm fluorescence, primary screen (AID 1126).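 Further: printed compound slides probed with Chrdl2 protein at 4 µg/mL for 1 h at 4 C; score merges 667 nm emission intensity with signal to noise over three replicate slides.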 As to conditions: fluorescence 635 nm, higher = more signal.
For assay [8], the target named is Concanavalin-A (Canavalia ensiformis) (UniProt P02866). Briefly: compounds binding concanavalin A lectin – biochemical, small-molecule microarray, Alexa647 label, 635 nm, artefact control for SMM control protein annotation, primary screen (AID 1127).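 Further: z combines 667 nm emission intensity with signal-to-noise across three replicate slides.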 As to conditions: ConA-A647 binding fluorescence, higher = more signal.
Chain of Concanavalin-A (Canavalia ensiformis) (P02866 whole entry, looked up): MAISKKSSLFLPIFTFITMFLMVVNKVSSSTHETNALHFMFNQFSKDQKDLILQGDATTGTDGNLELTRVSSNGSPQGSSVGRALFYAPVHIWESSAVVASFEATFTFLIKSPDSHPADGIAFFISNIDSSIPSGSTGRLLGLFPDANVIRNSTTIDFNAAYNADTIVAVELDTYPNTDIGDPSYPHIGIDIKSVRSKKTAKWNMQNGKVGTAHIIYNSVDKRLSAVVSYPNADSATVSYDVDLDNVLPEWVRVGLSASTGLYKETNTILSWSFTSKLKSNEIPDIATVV
The nature of assay [9]: compounds binding Alexa647 anti-His antibody – biochemical, small-molecule microarray, 635 nm fluorescence, artefact control for SMM control protein annotation, primary screen (AID 1128).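 Further: score merges feature fluorescence with signal-to-noise for each printed compound spot.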 As to conditions: higher = more signal.
Assay [10] concerns Human papillomavirus type 1a E7 protein (residues 1-88). Briefly: HPV1a E7 small-molecule binders, primary screen, biochemical, small-molecule microarray, residues 1-88, 635 nm (AID 1129). As to conditions: small-molecule microarray binding, fluorescence 635 nm; higher = more signal.
The target in assay [11] is Focal adhesion kinase 1 (Homo sapiens) (UniProt Q05397). Briefly: PTK2 protein binding on printed compound slides – biochemical, small-molecule microarray, 635/667 nm fluorescence, BSA, DTT, primary screen (AID 1130).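 Further: composite of spot emission at 667 nm and signal to noise over triplicate slides.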 As to conditions: 635 nm fluorescence, higher = more signal.
Chain of Focal adhesion kinase 1 (Homo sapiens) (Q05397 whole entry, looked up): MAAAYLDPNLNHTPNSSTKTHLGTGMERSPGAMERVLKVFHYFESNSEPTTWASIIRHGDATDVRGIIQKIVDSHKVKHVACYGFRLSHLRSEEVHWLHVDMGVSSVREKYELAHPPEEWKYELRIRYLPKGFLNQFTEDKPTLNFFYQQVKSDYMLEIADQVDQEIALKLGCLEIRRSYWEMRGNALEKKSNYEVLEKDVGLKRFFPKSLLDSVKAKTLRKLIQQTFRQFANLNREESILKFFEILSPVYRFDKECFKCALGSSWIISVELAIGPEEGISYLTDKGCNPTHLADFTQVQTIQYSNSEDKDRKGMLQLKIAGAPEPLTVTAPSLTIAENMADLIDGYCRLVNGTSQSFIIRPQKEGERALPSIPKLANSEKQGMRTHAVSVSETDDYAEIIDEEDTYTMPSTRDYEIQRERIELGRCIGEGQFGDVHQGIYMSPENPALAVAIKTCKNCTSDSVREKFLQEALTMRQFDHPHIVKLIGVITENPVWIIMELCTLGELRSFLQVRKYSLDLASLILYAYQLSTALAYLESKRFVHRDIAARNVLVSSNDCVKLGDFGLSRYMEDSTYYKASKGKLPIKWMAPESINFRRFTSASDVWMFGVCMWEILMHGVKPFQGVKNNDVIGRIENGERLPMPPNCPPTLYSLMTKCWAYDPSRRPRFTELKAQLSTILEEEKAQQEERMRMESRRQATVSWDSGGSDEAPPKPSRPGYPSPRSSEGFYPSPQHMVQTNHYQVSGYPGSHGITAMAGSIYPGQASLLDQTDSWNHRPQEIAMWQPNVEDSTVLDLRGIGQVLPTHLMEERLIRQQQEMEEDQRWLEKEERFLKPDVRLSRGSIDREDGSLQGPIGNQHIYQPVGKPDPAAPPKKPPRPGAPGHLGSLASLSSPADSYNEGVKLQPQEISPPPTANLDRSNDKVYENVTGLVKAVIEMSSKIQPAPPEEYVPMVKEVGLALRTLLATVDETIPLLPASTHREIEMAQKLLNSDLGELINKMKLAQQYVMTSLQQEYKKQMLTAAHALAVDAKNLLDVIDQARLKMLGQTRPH
The test system of assay [12] is Fibrinogen (Alexa647-labelled). Briefly: Alexa647-fibrinogen binding to printed small molecules – biochemical, small-molecule microarray, 635/667 nm fluorescence, artefact control for SMM control-protein annotation, profiling panel (AID 1131).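 Further: z-score merges 667 nm fluorescence with per-spot signal-to-noise over triplicate slides.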 As to conditions: fibrinogen-A647 binding fluorescence, higher = more signal.
In assay [13] the target is Follistatin (Homo sapiens) (UniProt P19883). Briefly: FST protein binding to printed compounds – biochemical, small-molecule microarray, 635/667 nm fluorescence, primary screen (AID 1132). As to conditions: 635 nm fluorescence, higher = more signal.
Chain of Follistatin (Homo sapiens) (P19883 whole entry, looked up): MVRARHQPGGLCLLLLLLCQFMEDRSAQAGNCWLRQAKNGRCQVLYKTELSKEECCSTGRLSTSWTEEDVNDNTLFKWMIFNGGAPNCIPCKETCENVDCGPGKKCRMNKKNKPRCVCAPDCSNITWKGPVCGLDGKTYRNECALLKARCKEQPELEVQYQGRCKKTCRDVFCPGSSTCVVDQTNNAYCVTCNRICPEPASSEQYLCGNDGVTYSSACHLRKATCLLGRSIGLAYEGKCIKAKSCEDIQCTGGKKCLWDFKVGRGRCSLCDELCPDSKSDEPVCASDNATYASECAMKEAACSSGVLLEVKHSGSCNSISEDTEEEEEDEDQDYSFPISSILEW
In assay [14] the target is Fibroblast growth factor 2 (Homo sapiens) (UniProt P09038). Briefly: basic fibroblast growth factor binding to printed compounds – biochemical, small-molecule microarray, 635/667 nm fluorescence, primary screen (AID 1133). As to conditions: FGF2, fluorescence 635/667, higher = more signal.
Chain of Fibroblast growth factor 2 (Homo sapiens) (P09038 whole entry, looked up): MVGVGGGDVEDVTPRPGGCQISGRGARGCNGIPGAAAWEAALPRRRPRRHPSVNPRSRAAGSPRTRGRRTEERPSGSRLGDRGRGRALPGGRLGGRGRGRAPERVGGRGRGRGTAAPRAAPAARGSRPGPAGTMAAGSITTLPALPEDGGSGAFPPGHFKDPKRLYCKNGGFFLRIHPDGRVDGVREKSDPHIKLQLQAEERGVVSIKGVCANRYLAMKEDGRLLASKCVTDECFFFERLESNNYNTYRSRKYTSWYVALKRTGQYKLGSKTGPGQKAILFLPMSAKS
Assay [15] in a line: JC-1 mitochondrial potential readout, lung cancer cells – cell-based, A549, JC-1 fluorescence, basal, 24 h, 100 nL, profiling panel (AID 1138).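 Further: A549 lung adenocarcinoma cells under basal conditions with no added stimulus; test concentration not given here.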 As to conditions: higher = more signal.
The test system of a further assay is Lefty1. Briefly: Lefty1 protein binding to printed compounds – biochemical, small-molecule microarray, 635/667 nm fluorescence, primary screen (AID 1139). As to conditions: fluorescence 635/667, higher = more signal.
Assay [16] relates to wheat germ agglutinin (Triticum aestivum), Alexa647-labelled. Briefly: Alexa647-WGA lectin binding to printed small molecules – biochemical, small-molecule microarray, 635/667 nm fluorescence, artefact control for SMM control-protein annotation, profiling panel (AID 1140).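 Further: score merges 667 nm feature emission with signal to noise over triplicate slides.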 As to conditions: WGA-A647 binding, 635 nm fluorescence, higher = more signal.
Assay [17] concerns the target Luciferin 4-monooxygenase (Photinus pyralis) (UniProt P08659). Briefly: inhibition of purified Photinus pyralis luciferase – biochemical, luminescence, purified enzyme, 2006 set, primary screen (AID 1141).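 Further: cell-free assay with purified firefly luciferase at 100 ng per well in PBS; test concentration not given here.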 As to conditions: purified firefly luciferase, SteadyGlo luminescence, 30 min; higher = more signal, called active from +8 up or from −8 down.

Structures are written as SMILES. Calls of active or inactive are those of the source.

Chain of Luciferin 4-monooxygenase (Photinus pyralis) (P08659 whole entry, looked up): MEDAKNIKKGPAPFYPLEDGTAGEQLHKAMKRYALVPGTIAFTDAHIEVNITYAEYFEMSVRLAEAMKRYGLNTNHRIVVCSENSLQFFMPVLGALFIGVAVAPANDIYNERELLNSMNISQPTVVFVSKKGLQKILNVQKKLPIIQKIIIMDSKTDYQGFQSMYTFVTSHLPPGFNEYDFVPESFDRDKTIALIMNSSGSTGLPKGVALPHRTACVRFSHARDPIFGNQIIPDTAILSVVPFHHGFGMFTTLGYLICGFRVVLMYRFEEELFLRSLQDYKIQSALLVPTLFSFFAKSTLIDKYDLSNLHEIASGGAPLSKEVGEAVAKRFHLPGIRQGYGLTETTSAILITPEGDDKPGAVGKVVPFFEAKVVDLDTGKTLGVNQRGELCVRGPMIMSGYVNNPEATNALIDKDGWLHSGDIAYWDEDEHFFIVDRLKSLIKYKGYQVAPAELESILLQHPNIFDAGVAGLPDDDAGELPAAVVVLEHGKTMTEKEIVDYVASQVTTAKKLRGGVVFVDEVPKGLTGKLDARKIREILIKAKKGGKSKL
Chain of Albumin (Bos taurus) (P02769 whole entry, looked up): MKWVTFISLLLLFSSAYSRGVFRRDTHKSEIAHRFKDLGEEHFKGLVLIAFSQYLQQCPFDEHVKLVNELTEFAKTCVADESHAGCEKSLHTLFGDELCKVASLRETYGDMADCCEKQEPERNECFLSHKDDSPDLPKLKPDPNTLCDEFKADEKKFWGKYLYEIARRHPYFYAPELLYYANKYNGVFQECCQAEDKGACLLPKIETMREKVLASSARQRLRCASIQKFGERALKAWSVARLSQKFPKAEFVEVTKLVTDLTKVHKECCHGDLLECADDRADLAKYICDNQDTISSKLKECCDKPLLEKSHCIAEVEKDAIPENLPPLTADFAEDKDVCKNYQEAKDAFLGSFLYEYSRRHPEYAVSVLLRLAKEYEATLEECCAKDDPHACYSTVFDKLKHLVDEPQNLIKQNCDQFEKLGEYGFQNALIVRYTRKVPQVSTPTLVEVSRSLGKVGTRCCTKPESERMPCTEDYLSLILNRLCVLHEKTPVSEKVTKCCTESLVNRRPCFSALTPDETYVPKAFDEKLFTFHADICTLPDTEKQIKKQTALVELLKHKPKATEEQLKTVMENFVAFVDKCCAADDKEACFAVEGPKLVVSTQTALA

As to `CCOC(=O)[C@H](Cc1ccccc1)NC(=O)CCC1CC(OC(=O)NCc2cccc3ccccc23)CC2(CCCC(COC(=O)NCCc3ccc(Cl)cc3)O2)O1` (stereo not given in full), the composite z-score was 0.278 with Albumin (Bos taurus); -0.296 in [2]; -0.203 in assay [3]; 0.349 in assay [4]; 0.37 in assay [5]; -0.126 in assay [6]. The composite z-score in the assay on Sam68 (KHDRBS1) was 1.08; in [7] it was 0.253; in assay [8], 1.03; in assay [9], 0.486; in assay [10], 0.791; in assay [11], 0.222. Also, the composite z-score came to 0.78 in [12]; 0.461 in assay [13]; 0.344 in assay [14]; 0.414 with Lefty1; 0.556 in assay [16]. Further, in assay [1], the composite Z-score is -0.413 (inactive). Besides, the z-score is -0.243 in assay [15] and 1.36 (inactive) in [17].

With `C[C@@H]1CC[C@H]2C(=O)O[C@@H](COc3ccc(C(C)(C)C)cc3)CN2[C@H]1c1ccc(Br)cc1`, the composite z-score with Albumin (Bos taurus) was 0.425; in assay [2], -0.0663; in assay [3], -0.164; in assay [4], -0.0795; in assay [5], 1.39; in assay [6], 0.21. The composite z-score in the assay on Sam68 (KHDRBS1) is 0.292; in assay [7], 0.329; in [8], 0.721; in assay [9], -0.0988; in assay [10], -0.153; in assay [11] it was -0.171. For the same compound, the composite z-score in assay [12] amounted to 0.407; in assay [13], 0.0252; in assay [14] it was 0.0914; in the assay with Lefty1, 0.135; in [16] it was 0.0196. In addition, the composite Z-score in [1] is 0.289 (inactive). In addition, the z-score was 0.784 in [15] and 0.104 (inactive) in assay [17].

For the compound `C[C@@H](c1ccccc1)N1C(=O)[C@H]2[C@H]3[C@H](O)[C@H](O)CC(=NOCc4ccccc4)[C@@H]3CC[C@H]2C1=O`, the composite z-score is 0.758 in the assay with Albumin (Bos taurus); -0.0055 in [2]; -0.0467 in [3]; -0.247 in [4]; 0.043 in assay [5]; 0.017 in assay [6]. Besides, the composite z-score in the assay with Sam68 (KHDRBS1) was -0.105; in [7], 0.823; in assay [8] it was -0.577; in assay [9] it was 0.151; in assay [10], -0.513; in assay [11], 0.0826. Besides, the composite z-score in [12] is 0.0844; in [13], -0.7; in assay [14] it was -0.0815; in the assay with Lefty1 it was -0.684; in [16], 0.32. The composite Z-score in assay [1] is 0.081 (inactive). The z-score in [15] is -0.781; in assay [17], 0.747 (inactive).

`CCOC(=O)[C@H](Cc1ccccc1)NC(=O)CCC1CC(OC(=O)NCc2cccc3ccccc23)CC2(CCCC(COC(=O)NCc3ccc4c(c3)OCO4)O2)O1` (stereo not given in full): the composite z-score with Albumin (Bos taurus) is 0.85; in assay [2], 0.0824; in assay [3], -0.148; in assay [4], 0.509; in assay [5], 0.831; in assay [6], 0.404. The composite z-score in the assay on Sam68 (KHDRBS1) is 0.477; in assay [7] it was -0.054; in assay [8], 0.0672; in assay [9], 0.209; in assay [10], 0.397; in [11] it was 0.338. Further, the composite z-score is 0.508 in assay [12]; 0.222 in assay [13]; 0.982 in assay [14]; 0.659 in the assay with Lefty1; -0.074 in [16]. Further, the composite Z-score in assay [1] is 0.464 (inactive). For the same compound, the z-score in assay [15] is 0.4; in [17], -0.323 (inactive).

`Cc1cc(C)c(-c2cc([C@H](C)ON=C[C@@H](C)[C@H](OCc3ccccc3)C(C)C)on2)c(C)c1`: the composite z-score with Albumin (Bos taurus) is -0.365; in assay [2], -0.061; in assay [3] it was -0.185; in [4] it was -0.206; in assay [5], -0.244; in assay [6], -0.637. Also, the composite z-score in the assay on Sam68 (KHDRBS1) was -0.686; in assay [7], -0.11; in [8], -0.412; in assay [9] it was -0.781; in [10] it was -1.04; in assay [11], 0.0063. Further, the composite z-score was -1.82 in assay [12]; -0.158 in [13]; 0.133 in assay [14]; 0.116 in the assay with Lefty1; 0.528 in assay [16]. For the same compound, in assay [1], the composite Z-score is 0.687 (inactive). Also, the results for the z-score in assay [15] and in [17] were 1.18 and 0.82 (inactive), respectively.

Source of the values: PubChem BioAssay.
